DT40 TDP1 no CPT: qHTS for Inhibitors of human tyrosyl-DNA phosphodiesterase 1 (TDP1): qHTS in cells in absence of CPT; DT40 Tdp1-/- hTDP1 cells, no CPT, ATP luminescence, 48 h; Potency, µM (doses to about 46.2 µM), for the others: at the highest dose activity change, negative = growth inhibition, most hits filed as inhibitors; 420,000 tested, 15% active; AID 686978, 2013; also: potency is read from the fitted curve at half-maximal effect; nearly all actives have a fitted effect of over 55% in size
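Luminescent ATP content (CellTiter-Glo) served as the growth readout. Knockout chicken DT40 cells expressing human TDP1 were exposed to compounds without camptothecin for a minimum 48 hr at 37 °C.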
HT1080NT lethal: kills 2HG-producing HT-1080-NT fibrosarcoma cells; HT-1080-NT fibrosarcoma viability, CellTiter-Glo ATP luminescence, 48 h; Potency, µM (highest dose often 46.1 µM), inactives show at the top dose activity, negative = less viability, usual class: cytotoxic; 360,000 tested, 1.6% active; AID 686970;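 also: NT is the 2HG producing partner of a matched IDH1 knockdown line; potency is read from the fitted curve at half-maximal effect; 0% = DMSO-treated cells and -100% = media-only wells without cells; nearly all actives have a fitted effect of over 55% in size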
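A 48-hour cytotoxicity screen used HT-1080-NT cells plated 2 hours before compound delivery. ATP-based CellTiter-Glo luminescence measured viability, normalized to DMSO and no-cell controls.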
IL1B secr inh: inflammasome signaling inhibition, IL-1 beta readout. THP-1 LPS/ATP IL-1B secretion, AlphaLISA, 16 h; hits give low values. activity change, % at 57.5 µM. 360,000 tested, 4.7% active; in the data active = activity change below about -50%; inconclusive = mostly about -30% to -49%
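THP-1 cells pretreated 1 hr with compounds (up to 57.5 uM final), then stimulated with LPS (250 ng/mL final) plus ATP (1.25 mM final); secreted IL-1B measured by AlphaLISA after 16 hr, decreased signal indicating inhibition.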
HT1080 IDH1KD tx: kills HT-1080 cells with IDH1 knockdown | HT-1080 IDH1 knockdown viability, ATP luminescence, 48 h | Potency, µM (titrated, usually from 46.1 µM), without a hit: top-dose activity, negative = toxicity, usual class: cytotoxic | 360,000 tested, 2% active;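 also: potency is read from the fitted curve at half-maximal effect; 0% = DMSO wells and -100% = cell-free medium wells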
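Assay cells: HT-1080 with IDH1 knockdown, 750 per well, RPMI/5% FBS. Exposure: 48 h at 37 °C following 2 h pre-incubation. Read: CellTiter-Glo luminescence; fitted concentration-response, curve class assigned.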
TDP1 cell CPT: DT40-hTDP1 cell growth loss with CPT. chicken DT40 Tdp1-/-;hTDP1 cells + 20 nM CPT, ATP luminescence, 48 h. Potency, µM (doses to about 46.2 µM), for inactives: at the top dose activity change, negative = growth inhibition, actives largely listed as inhibitors. 420,000 tested, 12% active; also: potency is read from the fitted curve at half-maximal effect; nearly all actives have a fitted effect of over 55% in size
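Chicken DT40 Tdp1-/- cells stably complemented with human TDP1 were seeded at 400 cells/well in medium containing 20 nM camptothecin, exposed to pin-transferred compounds, and grown at 37 °C for at least 48 hr. Viability was read as ATP luminescence.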
Numbers without * were called inactive; i = inactive; ? = inconclusive; · = no result shown; [ ] = another dose, or the depositor's remark. Compounds with a hit are over-represented: about 19% of the library has one in this group of screens. Unless noted, calls follow the shape of the dose curve; as a rule, active = well fitted curve in the direction sought with a large enough effect; inconclusive = small, poorly fitted or top-dose-only effect, or another doubt; inactive = no such curve, though single readings can be large; an effect the other way counts as inactive or inconclusive. Unless noted, % is scaled to controls: 0 for no effect and ±100 for the full control effect.

SMILES	DT40 TDP1 no CPT	HT1080NT lethal	IL1B secr inh	HT1080 IDH1KD tx	TDP1 cell CPT
COc1ccc(-c2cc(-c3ccccc3O)[nH]n2)cc1OC	18.4µM*	?	-13.3	?	?
CN1CCN(c2ncc3nc(-c4ccccc4)c(=O)n(CCc4ccccc4)c3n2)CC1	-12.9%	·	·	·	?
CCC(=O)c1ccc(OCC(O)CN2CCN(S(=O)(=O)c3ccc(NC(C)=O)cc3)CC2)cc1 (configuration not stated)	-15.3%	-8.7%	-10.7	-23.7%	-25.6%
Cc1noc(C)c1COc1cccc(C(=O)OCC(=O)N2CC(=O)Nc3ccccc32)c1	0.651µM*	?	83.5	1.84µM*	0.581µM*
FC(F)(F)c1cc(CCN2CCNC[C@@H]2c2ccccc2)cc(C(F)(F)F)c1	?	0.0%	?	-11.7%	16.4µM*
Cc1oc2cc(O)ccc2c(=O)c1-c1cnn(-c2ccccc2)c1	?	-3.0%	13.0	-18.9%	-25.3%
COCC(=O)Nc1cc(C(=O)N2CC3(C)CC2CC(C)(C)C3)c2c(c1)nc(-c1ccncc1)n2C (configuration not stated)	-2.5%	·	·	·	12.3%[9.04 µM]
COc1ccc2c(c1)Cc1sc(NC(=O)c3ccccc3)nc1-2	?	-1.7%	-4.4	-6.8%	?
Cc1ccc(C)c(NS(=O)(=O)c2cc(C(=O)N3CCCC3)ccc2Cl)c1	3.8%	-11.3%	19.8	?	3.9%
CCOc1ccc2c3c(c(=O)oc2c1OCC)CCCC3	?	-2.4%	-52.3*	9.6%[9.24 µM]	?
C[C@@H]1CCCCO[C@H](CN(C)C(=O)c2ccccc2)[C@@H](C)CN([C@H](C)CO)C(=O)c2cc(NC(=O)NC3CCCCC3)ccc2O1	?	2.0%	21.5	1.0%	?
CCCC(=O)NC(c1ccc(OC)cc1)c1c(O)ccc2ccccc12 (configuration not stated)	23.1µM*	?	-58.2*	?	?
Cc1ccc(-n2ncc(C(=O)N3CCN(C(=O)c4ccco4)CC3)c2-n2cccc2)cc1	?	-0.7%	-20.1	4.2%	?
CC1(OC(=O)CCc2ccccc2)C(=O)C=C2C=C(c3ccc(C#N)cc3)N(CC3CC3)C=C2C1=O (configuration not stated)	?	-3.8%	-15.6	?	14.6µM*
COC(=O)c1ccc(OCC2c3cc(OC)c(OC)cc3CCN2C(=O)c2cccc(C)c2)cc1 (configuration not stated)	16.4µM*	·	·	·	20.6µM*
O=C(C1CC(=O)N(c2ccc3c(c2)OCCO3)C1)N1CCN(c2cccc(C(F)(F)F)c2)CC1 (configuration not stated)	23.1µM*	-17.4%	-13.2	-27.6%	?
O=C(N/C(=C\c1ccco1)C(=O)N1CCOCC1)c1ccccc1Cl	-14.5%	15.9%	-0.3	4.8%	3.2%
COc1ccc(OC)c(CNC(=O)c2ccc3c(c2)c(C)c(C)n3Cc2ccc(Cl)cc2)c1	?	·	·	·	16.4µM*
CCOc1ccc(NCc2cccn2-c2nnc(N3CCC(C(=O)NCCc4ccc(OCC)c(OCC)c4)CC3)s2)cc1	8.2µM*	·	·	·	14.6µM*
Cc1ccc2sc(NNC(=O)c3cc(=O)c4ccccc4o3)nc2c1C	?	-8.2%	30.9	-22.2%	29.1µM*
CC(C)(C)C#CCn1c(/C=[N+](\[O-])C2CCCCC2)nc2ccccc21	18.4µM*	-0.1%	17.7	-6.1%	11.6µM*
CC(=O)C[C@@H]1SC[C@H](c2ccccc2)N1S(=O)(=O)c1ccc(C)cc1	14.6µM*	-8.0%	-9.3	-3.4%	14.6µM*
COc1ccc(-n2c3c(c(=O)[nH]c2=O)C(NC(=O)c2ccccc2Cl)(C(F)(F)F)C(=O)N3)cc1 (configuration not stated)	0.9%	·	·	·	15.4%
CCCCc1ccc(NC(=O)CSc2nnc(CNC(=O)c3ccco3)o2)cc1	7.2%	0.8%	-15.6	1.3%	-2.0%
O=[N+]([O-])c1ccc(-c2csc(N/N=C/c3cccnc3)n2)cc1	?	5.1%	?	9.4%	3.5%
SMILES	DT40 TDP1 no CPT	HT1080NT lethal	IL1B secr inh	HT1080 IDH1KD tx	TDP1 cell CPT
Cc1ccc(NC(=O)CCN2C(=O)c3ccccc3Sc3ncccc32)c(Cl)c1	18.4µM*	·	·	·	18.4µM*
COc1cc([N+](=O)[O-])ccc1N1C(=O)C2C3C=CC(C4CC34)C2C1=O (configuration not stated)	?	1.1%	20.3	1.5%	-2.1%
Cc1cc2nc3ccc(N(C)C)cc3nc2cc1N	14.6µM*	-7.4%	?	-12.7%	?
COc1ccc(C)cc1Nc1nc(C)nc2sc(C)cc12	20.6µM*	?	22.1	-29.0%	?
COC(=O)C1=C(C)N(C)C(=S)NC1c1ccc(OC)cc1OC (configuration not stated)	-15.3%	-0.4%	-3.0	2.0%	-11.8%
CC(C)(C)NCC(O)COc1c(F)cc(Br)cc1F (configuration not stated)	-10.6%	8.5%	37.3	0.2%	-1.4%
Cc1ccc2nc3[nH]c(=O)[nH]c(=O)c3c(N)c2c1	8.2µM*	0.1%	-6.4	-5.5%	?
CC(=O)N1CCN(S(=O)(=O)c2cccc(C(=O)OCC(=O)N3CC(=O)Nc4ccccc43)c2)CC1	-18.0%	-1.1%	24.1	-2.7%	7.8%
CCNC(=O)c1c2c(nc3ccccc13)C(=O)N(C1CCCCC1)C2	-18.9%	·	·	·	-18.8%
Cc1cc(O)c2c(CN3CCN(Cc4ccccc4)CC3)cc(=O)oc2c1	14.6µM*	-0.5%	-18.7	-9.8%	?
CSc1nc2ccc(N3C(=O)C4CCCCC4C3=O)cc2s1 (configuration not stated)	-5.9%	1.0%	-2.7	6.4%	3.6%
NNc1nc2c(F)cc(F)cc2s1	23.1µM*	-11.1%	-24.5	-1.0%	?
Cc1cccc(-c2nc(NCCN(C)C)c3ccccc3n2)c1	?	-6.9%	-16.4	-5.0%	-9.7%
CC(C)(C)CC(C)(C)NCC(O)COc1c(F)cc(Br)cc1F (configuration not stated)	23.1µM*	20.6µM*	?	20.6µM*	?
COc1ccc(CCNCc2c(C(=O)O)c(C)n(Cc3cccc(Cl)c3)c2C)c(OC)c1OC	-15.0%	·	·	·	?
COc1ccc(C(=O)COC(=O)[C@@H](NS(=O)(=O)c2ccccc2)C(C)C)cc1	?	0.0%	-6.5	-1.6%	-22.9%
COc1cc(Cl)c(C)cc1N1C(=O)[C@@H]2C[C@H]1CN2Cc1ccccn1	-17.2%	·	·	·	-3.3%
CCOC(=O)COc1ccc(S(=O)(=O)c2ccc(OCC(=O)OCC)cc2)cc1	-17.1%	4.2%	-92.0*	-10.4%	6.8%

Assay outcomes deposited in PubChem BioAssay by National Center for Advancing Translational Sciences (NCATS).
